Reference: PubChem BioAssay
A number with no mark means an inactive call. Activity calls are given as the source filed them. No stated cut-off is given here; in the data, active means inhibition above about 36%; inactive means the rest.

Each molecule was assayed on transactivating tegument protein VP16 (Human herpesvirus 1) (assay: compounds suppressing VP16-driven luciferase signal – cell-based, luminescence, single concentration, counter-screen for SRC2 inhibitor project (AID 652007)). Details: cell-based VP16 transactivation luciferase reporter, at 8.9 µM, hits give high values.

| SMILES | inhibition |
| --- | --- |
| CC(=O)c1cccc(NC(=O)c2ccccc2N(C)S(=O)(=O)c2ccc(C)cc2)c1 | -5.87% |
| CC(C)(C)c1ccc(C(=O)CCC(=O)OCC(=O)NCCc2ccc(S(N)(=O)=O)cc2)cc1 | 26.1% |
| COc1ccc(OCCCCn2c(CO)nc3ccccc32)cc1 | -6.88% |
| Fc1ccc(CNC2CCN(Cc3ccccc3)CC2)cc1 | 7.5% |
| Cc1ccc([C@@H]2CC=C(C(=O)O)[C@H](c3ccccc3)N2S(=O)(=O)c2ccccc2C)cc1 | 0.1% |
| C[C@@H]1CNCCN1c1ccc(N2CCN(Cc3ccccc3)[C@@H](C)C2)c(C#N)c1 | 15.5% |
| O=C(O)CCCCCCCCCCC1CCC(O)C1O (stereo unspecified) | 20.8% |
| CN(C)CCCN(C(=O)CCOc1ccccc1)c1nc2c(F)cccc2s1 | -2.69% |
| CN1C(=O)C(c2cn(C)c3ccccc23)(c2cn(C)c3ccccc23)c2cc(F)ccc21 | 11.8% |
| CC(=C\c1ccccc1)/C=C1/SC(=S)N(CCCC(=O)O)C1=O | 78.9% (active) |
| C=C(C)C(=O)OC1(C(F)(F)F)Oc2cc(C)ccc2NC1=O (stereo unspecified) | -6.48% |
| CCOc1ccc(NC(=O)c2ccccn2)cc1 | -15.2% |
| CCCSc1ccc2nc(-c3ccccc3)cn2c1 | -24.4% |
| CCC(=O)N1N=C(c2cccs2)CC1c1ccc(C)cc1 (stereo unspecified) | -15.8% |
| CC(=O)Nc1c([N+](=O)[O-])cc(C)c(Cl)c1[N+](=O)[O-] | -10.7% |
| O=C(OC12CCCN(C1)/C(=C/c1ccncc1)C2)c1ccc(Cl)cc1 (stereo unspecified) | -7.98% |
